Inconclusive results are not listed. A number with no mark means an inactive call. Active and inactive are the calls of the source. Calls come from the whole dose curve; as a rule, active = well fitted cell-killing curve with a large enough effect; inconclusive = small, poorly fitted or top-dose-only effect; inactive = no such curve, though single readings can be large or run the other way.
Experiment: qHTS of pediatric cancer cell lines to identify multiple opportunities for drug repurposing: Primary screen for NB1643 cells (AID 1347099); note: nearly all actives have a fitted effect of over 50% in size;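 for activity change, negative = cytotoxic: plate controls were DMSO neutral control for no effect and bortezomib positive control for full effect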
Details: NB1643 neuroblastoma viability, CellTiter-Glo luminescence, 48 h; series mostly up to 46 µM; activity change, negative = cytotoxic: at the top concentration
Summary of the method: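 ATP-based luminescence (CellTiter-Glo) quantifies viability after a 48-hour exposure. Compounds are dosed across 8 or 11 final concentrations; DMSO and 2.3 µM bortezomib serve as controls.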
Potency is the fitted concentration of half-maximal effect.

Row | Structure (SMILES) | Potency | activity change, negative = cytotoxic
1 | CCc1c2c(nc3ccc(O)cc13)-c1cc3c(c(=O)n1C2)COC(=O)[C@]3(O)CC | 0.0235 µM (active) | 
2 | CNC(=O)c1ccc(N2C(=S)N(c3cnc(C#N)c(C(F)(F)F)c3)C(=O)C23CCC3)cc1F | 3.32 µM (active) | 
3 | Cc1ccc(C(=O)Nc2cccc(C(F)(F)F)c2)cc1-c1ccc2nc(NCCN3CCOCC3)ncc2c1 | 5.26 µM (active) | 
4 | CN1CCN(c2ccc3nc(-c4c(N)c5c(F)cccc5[nH]c4=O)[nH]c3c2)CC1 | 16.6 µM (active) | 
5 | Clc1cccc(-c2nnnn2Cc2cccnc2)c1Cl |  | 2.98%
6 | CN1CCN(Cc2ccc(NC(=O)Nc3ccc(Oc4cc(NC(=O)C5CC5)ncn4)cc3)cc2C(F)(F)F)CC1 | 0.526 µM (active) | 
7 | O=C(c1cncc(Br)c1)N1CCC(N2CCCC2)CC1 |  | 12.7%
8 | CNC(=O)c1ccccc1Nc1nc(Nc2ccc(N3CCOCC3)cc2OC)ncc1Cl | 0.332 µM (active) | 
9 | Nc1nc(NCCNc2ncc(-n3ccnc3)c(-c3ccc(Cl)cc3Cl)n2)ccc1[N+](=O)[O-] | 18.7 µM (active) | 
10 | COc1ccc(CC2c3cc(OC)c(OC)cc3CC[N+]2(C)CCC(=O)OCCCCCOC(=O)CC[N+]2(C)CCc3cc(OC)c(OC)cc3C2Cc2ccc(OC)c(OC)c2)cc1OC (stereo unspecified) |  | 1.38% [at 9.22 µM]
11 | O=C(O)c1ccc2c(c1)nc(Nc1cccc(Cl)c1)c1ccncc12 | 2.64 µM (active) | 
12 | CC(C)(O)CCc1ccc(OCc2cc(-c3cccc(OC(F)F)c3)c3ncccc3c2)cc1 | 18.7 µM (active) | 
13 | Cc1cn(-c2cc(NC(=O)c3ccc(C)c(Nc4nccc(-c5cccnc5)n4)c3)cc(C(F)(F)F)c2)cn1 |  | -21.3%
14 | COC(=O)c1ccc2c(C(=Nc3ccc(N(C)C(=O)CN4CCN(C)CC4)cc3)c3ccccc3)c(O)[nH]c2c1 | 2.35 µM (active) | 
15 | C1=CCOCc2cc(ccc2OCCN2CCCC2)Nc2nccc(n2)-c2cccc(c2)OCC1 | 7.43 µM (active) | 
16 | C=C1C(=CC=C2CCCC3(C)[C@@H]([C@H](C)C=CC=CC(O)(CC)CC)CC[C@@H]23)C[C@@H](O)C[C@@H]1O (stereo partly specified) | 14.8 µM (active) | 
17 | CCOc1cc2ncc(C#N)c(Nc3ccc(F)c(Cl)c3)c2cc1NC(=O)C=CCN(C)C | 1.05 µM (active) | 
18 | CC(C)(C)c1cc(C(C)(C)C)c(NC(=O)c2c[nH]c3ccccc3c2=O)cc1O |  | 59.5%
19 | CCS(=O)(=O)c1cccc(-c2cc(C(=O)NC3CCN(C)CC3)c(C)c3[nH]c4ncc(C)cc4c23)c1 | 0.526 µM (active) | 
20 | C#Cc1cccc(Nc2ncnc3cc(OC)c(OCCCCCCC(=O)NO)cc23)c1 | 0.0743 µM (active) | 
21 | CC(C)c1ccc(Cn2ccc3c4c(N)nc(NC5CC5)nc4ccc32)cc1 | 18.7 µM (active) | 
22 | Cc1ccc(S(=O)(=O)Nc2cc(Cl)ccc2C(=O)Nc2nc(-c3ccccc3)cs2)cc1 | 3.72 µM (active) | 
23 | CC[C@@]1(O)C(=O)OCc2c1cc1n(c2=O)Cc2cc3cc(O)ccc3nc2-1 | 0.059 µM (active) | 
24 | C=CC(=O)Nc1cc2c(Nc3ccc(F)c(Cl)c3)ncnc2cc1C#CC(C)(C)N1CCN(C)CC1 | 0.526 µM (active) | 
25 | Cc1cc(N2CCOCC2)cc2[nH]c(-c3c(NC[C@@H](O)c4cccc(Cl)c4)cc[nH]c3=O)nc12 | 0.332 µM (active) | 
26 | O=C(C=Cc1cccc(S(=O)(=O)Nc2ccccc2)c1)NO | 0.679 µM (active) | 
27 | CC[C@H](CO)Nc1nc(NCc2ccccc2)c2ncn(C(C)C)c2n1 |  | -0.668%
28 | CNC(=O)c1cc(Oc2ccc(NC(=O)Nc3cc(C(C)(C)C)nn3-c3ccc4ncccc4c3)c(F)c2)ccn1 | 4.69 µM (active) | 

Experiment: qHTS of pediatric cancer cell lines to identify multiple opportunities for drug repurposing: Primary screen for LAN-5 cells (AID 1347100);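 for activity change, negative = cytotoxic: plate controls were DMSO neutral control for no effect and bortezomib positive control for full effect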
Details: LAN-5 neuroblastoma viability, CellTiter-Glo luminescence, 48 h; series mostly up to 46 µM; activity change, negative = cytotoxic: at the top concentration
Summary of the method: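 Cells (500-1,000/well) in growth media were settled 5 h at 37 degrees C, then given compounds for 48 h. Viability was read as CellTiter-Glo luminescence. Primary runs used MIPE at 11 points (0.78 nM-46 µM) and NPC at 8 points (0.59 nM-46 µM); follow-ups used 11 points.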

Row | Structure (SMILES) | Potency | activity change, negative = cytotoxic [%]
29 | CCN1CCN(Cc2ccc(-c3cc4c(N[C@H](C)c5ccccc5)ncnc4[nH]3)cc2)CC1 | 0.0148 µM (active) | 
30 | CCc1c2c(nc3ccc(O)cc13)-c1cc3c(c(=O)n1C2)COC(=O)[C@]3(O)CC | 0.001 µM (active) | 
31 | CNC(=O)c1ccc(N2C(=S)N(c3cnc(C#N)c(C(F)(F)F)c3)C(=O)C23CCC3)cc1F | 8.33 µM (active) | 
32 | Cc1ccc(C(=O)Nc2cccc(C(F)(F)F)c2)cc1-c1ccc2nc(NCCN3CCOCC3)ncc2c1 | 14.8 µM (active) | 
33 | Clc1cccc(-c2nnnn2Cc2cccnc2)c1Cl |  | -4.61
34 | COc1cc(C)c(Sc2cnc(NC(=O)c3ccc(CNC(C)C(C)C)cc3)s2)cc1C(=O)N1CCN(C(C)=O)CC1 (stereo unspecified) | 2.64 µM (active) | 
35 | CN1CCN(Cc2ccc(NC(=O)Nc3ccc(Oc4cc(NC(=O)C5CC5)ncn4)cc3)cc2C(F)(F)F)CC1 | 2.35 µM (active) | 
36 | CC(C)c1ccccc1Cc1cc(C(=O)Nc2ccc(S(=O)(=O)c3ccccc3C(C)(C)C)cc2)c(O)c(O)c1O | 23.5 µM (active) | 
37 | O=C(c1cncc(Br)c1)N1CCC(N2CCCC2)CC1 |  | 1.45
38 | CNC(=O)c1ccccc1Nc1nc(Nc2ccc(N3CCOCC3)cc2OC)ncc1Cl | 0.264 µM (active) | 
39 | Nc1nc(NCCNc2ncc(-n3ccnc3)c(-c3ccc(Cl)cc3Cl)n2)ccc1[N+](=O)[O-] | 10.5 µM (active) | 
40 | Cc1ccc2nc(NC(=O)CSc3nc4c(c(=O)n3-c3ccccc3)SCC4)sc2c1 | 14.8 µM (active) | 
41 | O=C(O)c1ccc2c(c1)nc(Nc1cccc(Cl)c1)c1ccncc12 | 7.43 µM (active) | 
42 | CC(C)(O)CCc1ccc(OCc2cc(-c3cccc(OC(F)F)c3)c3ncccc3c2)cc1 |  | 0.694
43 | Cc1cn(-c2cc(NC(=O)c3ccc(C)c(Nc4nccc(-c5cccnc5)n4)c3)cc(C(F)(F)F)c2)cn1 |  | -9.71
44 | COC(=O)c1ccc2c(C(=Nc3ccc(N(C)C(=O)CN4CCN(C)CC4)cc3)c3ccccc3)c(O)[nH]c2c1 | 2.35 µM (active) | 
45 | C1=CCOCc2cc(ccc2OCCN2CCCC2)Nc2nccc(n2)-c2cccc(c2)OCC1 | 2.64 µM (active) | 
46 | CCOc1cc2ncc(C#N)c(Nc3ccc(F)c(Cl)c3)c2cc1NC(=O)C=CCN(C)C | 4.18 µM (active) | 
47 | CC(C)(C)c1cc(C(C)(C)C)c(NC(=O)c2c[nH]c3ccccc3c2=O)cc1O |  | -4.32
48 | CCS(=O)(=O)c1cccc(-c2cc(C(=O)NC3CCN(C)CC3)c(C)c3[nH]c4ncc(C)cc4c23)c1 | 0.118 µM (active) | 
49 | C#Cc1cccc(Nc2ncnc3cc(OC)c(OCCCCCCC(=O)NO)cc23)c1 | 0.332 µM (active) | 
50 | CC(C)c1ccc(Cn2ccc3c4c(N)nc(NC5CC5)nc4ccc32)cc1 | 18.7 µM (active) | 
51 | CC[C@@]1(O)C(=O)OCc2c1cc1n(c2=O)Cc2cc3cc(O)ccc3nc2-1 | 0.0132 µM (active) | 
52 | C=CC(=O)Nc1cc2c(Nc3ccc(F)c(Cl)c3)ncnc2cc1C#CC(C)(C)N1CCN(C)CC1 | 2.96 µM (active) | 
53 | Cc1cc(N2CCOCC2)cc2[nH]c(-c3c(NC[C@@H](O)c4cccc(Cl)c4)cc[nH]c3=O)nc12 | 0.296 µM (active) | 
54 | COc1ccc(C(=O)CC2(O)C(=O)Nc3c(Cl)ccc(Cl)c32)cc1 (stereo unspecified) | 1.32 µM (active) | 
55 | O=C(C=Cc1cccc(S(=O)(=O)Nc2ccccc2)c1)NO | 1.21 µM (active) | 
56 | CC[C@H](CO)Nc1nc(NCc2ccccc2)c2ncn(C(C)C)c2n1 | 20.9 µM (active) | 
